Compound activity as filed in PubChem.
12-LOX inh = inhibitors of human 12S-lipoxygenase ALOX12. purified 12hLO, xylenol orange hydroperoxide absorbance. Potency, µM (doses to about 108 µM), most hits filed as inhibitors. 580,000 compounds, 1.1% hits. AID 1671190
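Purified human 12hLO at 150 nM in 25 mM Hepes, 0.01% Triton X-100, pH 7.0, preincubated 15 min at room temperature with compound. Reaction started with 40 uM arachidonic acid, 30 min at room temperature. Hydroperoxide measured by Fe-xylenol orange, 573/405 nm absorbance ratio.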
VDR inhibitor = blocks the human vitamin D receptor; P11473; VDR-SRC2-3 peptide fluorescence polarization, 2 h; Potency, µM, actives largely listed as inhibitors; 400,000 compounds, 0.93% hits; AID 504847
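After 23 nl compound addition and a short centrifugation, plates sat for 2 hours at ambient temperature; polarization of fluorescence then indicated loss of VDR binding to peptide SRC2-3.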
Sfp PPTase inh = blocks B. subtilis Sfp PPTase activity; 310,000 compounds, 3.5% hits; Biochemical Sfp PPTase activity, qHTS; Potency, µM, actives largely listed as inhibitors; Q9F4F7;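 further: the enzyme is Sfp with the accession as filed and its product quenches rhodamine fluorescence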
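Reaction rates are the 30-min fluorescence difference (ex 525, em 598 nm) in wells containing 15 nM Sfp, 5 uM rhodamine-CoA and 12.5 uM BHQ-2-YbbR at pH 7.6 with 10 mM MgCl2.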
PLK1 PBD inh = blocks phosphopeptide binding to human PLK1 polo-box domain; P53350; Plk1 PBD binding of FITC phosphopeptide, fluorescence polarization; Potency, µM, hits mostly inhibitors; 360,000 compounds, 2.8% hits; AID 720504; further: series mostly up to about 57 µM; nearly all actives have a fitted effect of over 65% in size
Target sequence (P53350 whole entry, looked up, the tested form may be a part): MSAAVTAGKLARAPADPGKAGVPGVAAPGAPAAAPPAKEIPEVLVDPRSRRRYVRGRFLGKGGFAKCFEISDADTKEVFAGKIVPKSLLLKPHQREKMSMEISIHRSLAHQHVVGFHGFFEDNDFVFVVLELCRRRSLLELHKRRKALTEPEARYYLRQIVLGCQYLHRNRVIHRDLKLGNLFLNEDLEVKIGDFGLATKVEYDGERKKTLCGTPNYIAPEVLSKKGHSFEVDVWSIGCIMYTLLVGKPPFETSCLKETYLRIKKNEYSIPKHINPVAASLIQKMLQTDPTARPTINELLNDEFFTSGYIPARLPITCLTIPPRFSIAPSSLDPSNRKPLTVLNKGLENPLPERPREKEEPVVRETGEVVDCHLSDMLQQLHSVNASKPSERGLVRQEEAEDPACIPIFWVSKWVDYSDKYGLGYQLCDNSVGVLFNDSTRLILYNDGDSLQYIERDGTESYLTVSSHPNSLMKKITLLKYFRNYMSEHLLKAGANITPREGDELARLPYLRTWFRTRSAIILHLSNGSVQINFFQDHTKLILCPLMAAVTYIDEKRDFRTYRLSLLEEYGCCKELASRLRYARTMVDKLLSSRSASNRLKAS
USP1 UbRho = USP1-UAF1 deubiquitinase inhibition validated; shares compounds with VDR inhibitor; Ub-Rhodamine cleavage, fluorescence kinetic read; Potency, µM (doses to about 56.8 µM), usual class: inhibitors; 50 compounds, 50% hits
VDR confirm = inhibits human vitamin D receptor, primary hit validation | shares compounds with VDR inhibitor | VDR-coactivator inhibition assay, qHTS confirmation | Potency, µM, hits mostly inhibitors | 840 compounds, 89% hits | AID 602199
VDR FP = confirmation of human VDR-coactivator binding inhibitors, fluorescein label | shares compounds with VDR inhibitor | VDR-coactivator binding, fluorescein fluorescence polarization | Potency, µM (doses to about 57.1 µM), most hits filed as inhibitors | 840 compounds, 48% hits
VDR bla = confirmation of human vitamin D receptor inhibitors in reporter cells. shares compounds with VDR inhibitor. VDR beta-lactamase reporter cells, FRET ratio; cells co-treated with VDR agonist LG190178. Potency, µM (highest dose often 46.1 µM), hits mostly inhibitors. 840 compounds, 23% hits. AID 602202
VDR viability = cytotoxic in counter-screen for VDR inhibitors; shares compounds with VDR inhibitor; cytotoxicity counter-screen, cell viability, qHTS; Potency, µM (highest dose often 48.3 µM), most hits filed as cytotoxic; 840 compounds, 18% hits; further: nearly all actives have a fitted effect of over 75% in size
Of the large screens only hits and unclear results are named; the others gave an inactive call (follow-up assays come after a bar, where shown). Hits are enriched below; roughly 4.2% of the tested compounds scored in any of these assays. The call rests on the fitted dose curve; in most records, active means well fitted curve in the direction sought with a large enough effect; inconclusive means small, poorly fitted or top-dose-only effect, or another doubt; inactive means no such curve, though single readings can be large; an effect the other way counts as inactive or inconclusive.

COc1cc([N+](=O)[O-])ccc1-c1ccc(/C=C2\C(=O)ON=C2c2ccccc2)o1	12-LOX inh inconclusive, VDR inhibitor inconclusive, PLK1 PBD inh 2.67µM (no result: Sfp PPTase inh) | VDR confirm 2.51 | VDR FP 1.78µM | VDR bla inconclusive | VDR viability inconclusive
COc1ccc(NC(=O)N2CCN(C(=O)Nc3ccc(OC)cc3)CC2)cc1	none
Cc1ccc(C(C(=O)NC(C)(C)C)N(C(=O)c2csnn2)c2cccc(F)c2)o1 (stereo not given)	none
CCOC(=O)c1[nH]c(C)c(/C(O)=C2\C(=O)C(=O)N(CCN(C)C)C2c2cccc(OC)c2OC)c1C (stereo not given)	none
O=C(O)c1ccc(C=C(c2nc3ccccc3s2)c2nc3ccccc3s2)cc1	12-LOX inh inconclusive, VDR inhibitor inconclusive, PLK1 PBD inh 30µM | VDR confirm 13 | VDR FP 16µM | VDR bla 23µM | VDR viability inactive
COc1cc(/C=C2\C(=O)ON=C2c2ccccc2)cc(Br)c1O	12-LOX inh inconclusive, VDR inhibitor 25.1µM, Sfp PPTase inh inconclusive, PLK1 PBD inh inconclusive | VDR confirm 3.77 | VDR FP inactive | VDR bla inconclusive | VDR viability inactive
CCOC(=O)C1=C(c2ccccc2)N=c2s/c(=C\c3cc(OC)c(OC)c(OC)c3)c(=O)n2C1c1cccs1 (stereo not given)	none
CCOc1ccc(Oc2nc(NCC(C)C)nc(N3CCOCC3)n2)nn1	12-LOX inh inconclusive (no result: Sfp PPTase inh, PLK1 PBD inh)
O=c1nc(/C=C/c2cc([N+](=O)[O-])ccc2Cl)cc(C(F)(F)F)[nH]1	12-LOX inh inconclusive, VDR inhibitor inconclusive | VDR confirm 3.2 | VDR FP 3.2µM | VDR bla inconclusive | VDR viability inactive
CCOC(=O)c1c(C)[nH]c(C(=O)/C(C#N)=C/c2ccc(OCC)cc2)c1C	12-LOX inh inconclusive
Cc1cc(C(C2C(=O)CC(C)(C)CC2=O)C2C(=O)CC(C)(C)CC2=O)cc(C)c1OC(F)F	12-LOX inh inconclusive, VDR inhibitor 10µM, PLK1 PBD inh 5.3µM | VDR confirm 24 | VDR FP inconclusive | VDR bla inactive | VDR viability inactive
Cn1c(=O)c2c(nc(Br)n2CCCc2ccccc2)n(C)c1=O	Sfp PPTase inh inconclusive
CCOC(=O)CSc1nc2c(c(=O)[nH]c(=O)n2C)n1CCc1ccccc1	none
Ic1ccc(N2CCN(Cc3c[nH]c4ncccc34)CC2)cc1	12-LOX inh inconclusive, VDR inhibitor inconclusive | USP1 UbRho inconclusive
O=c1c2c(nc3cc(-c4ccc(F)cc4)[nH]n13)CCCC2	none
CC(C)C[C@H](N)c1nnc(S(=O)(=O)Cc2ccc(F)cc2)o1	VDR inhibitor 32µM, Sfp PPTase inh 14µM, PLK1 PBD inh inconclusive (no result: 12-LOX inh) | VDR confirm inconclusive | VDR FP 20µM | VDR bla inconclusive | VDR viability inconclusive
COc1ccnc(N2CCN(CC3(O)CNCCOC3)CC2)n1 (stereo not given)	none (no result: VDR inhibitor, Sfp PPTase inh, PLK1 PBD inh)
O=S(=O)(/N=S1/CC=CCN1S(=O)(=O)c1ccccc1)c1ccccc1 (stereo not given)	VDR inhibitor 3.5µM, Sfp PPTase inh 1.4µM, PLK1 PBD inh 1.5µM (no result: 12-LOX inh) | VDR confirm 5.3 | VDR FP inconclusive | VDR bla inactive | VDR viability inactive
Cc1ccc(NC(=O)CSc2nc(O)cc(=O)n2C)cc1	none
CC(C)(Sc1ccc(CCN(CCCCC2CCCCC2)C(=O)NC2CCCCC2)cc1)C(=O)O	12-LOX inh inconclusive, VDR inhibitor 40µM, PLK1 PBD inh 21µM | USP1 UbRho 33µM
O=S(=O)(Nc1cc2nc3ccccc3nc2n1Cc1ccccc1)c1ccc(Cl)cc1	12-LOX inh 45µM, VDR inhibitor 40µM, Sfp PPTase inh 56µM, PLK1 PBD inh inconclusive | VDR confirm 30 | VDR FP inactive | VDR bla inconclusive | VDR viability inconclusive
NC1(C(=O)N2CCOC(CC(c3ccccc3)c3ccccc3)C2)CC1 (stereo not given)	none (no result: VDR inhibitor, Sfp PPTase inh, PLK1 PBD inh)
Cc1ccc(CSc2nc3cc(C(=O)NC4CCCC4)ccc3c(=O)n2Cc2ccccc2)cc1	none (no result: Sfp PPTase inh, PLK1 PBD inh)
Cc1nn(C(C)C(=O)NCCCN2CCCCC2C)c(=O)c2c1sc1ccccc12 (stereo not given)	none
C#CCOc1ccc(/C=C2/C(=O)ON=C2C)cc1Br	VDR inhibitor 39.8µM, Sfp PPTase inh 56.2µM, PLK1 PBD inh 1.68µM | VDR confirm 10.6 | VDR FP inconclusive | VDR bla inconclusive | VDR viability inactive
CCCCC(=O)NC1CC(=O)N(c2ccc3c(c2)OCCO3)C1 (stereo not given)	none (no result: Sfp PPTase inh, PLK1 PBD inh)
C=CCOC(=O)C(=O)/C=C/c1c(C)n(C)n(-c2ccccc2)c1=O	none
COc1cc(/C=C/C(=O)Nc2nnc(CC(C)(C)C)s2)cc(OC)c1OC	12-LOX inh inconclusive, VDR inhibitor 79µM, Sfp PPTase inh 45µM, PLK1 PBD inh 8.4µM | VDR confirm 21 | VDR FP 14µM | VDR bla inactive | VDR viability inactive
CS(=O)(=O)c1ccc(C(=O)OCc2nnc(-c3ccc(Cl)cc3)o2)cc1[N+](=O)[O-]	VDR inhibitor 25µM (no result: 12-LOX inh) | VDR confirm 5.6 | VDR FP 2.2µM | VDR bla 15µM | VDR viability inconclusive
O=C(CSc1nc2cc(S(=O)(=O)N3CCOCC3)ccc2o1)Nc1c(F)cccc1F	12-LOX inh inconclusive, VDR inhibitor 18µM, Sfp PPTase inh 13µM, PLK1 PBD inh 2.7µM | VDR confirm 11 | VDR FP 7.1µM | VDR bla inactive | VDR viability inactive
N#Cc1cccc(CN2C3CCC2CN(C(=O)Nc2ccccc2F)C3)c1	none (no result: VDR inhibitor, Sfp PPTase inh, PLK1 PBD inh)
CC(=O)N1c2ccc(S(=O)(=O)NCC3CCC(C(=O)Nc4ccccc4C)CC3)cc2CC1C (stereo not given)	none (no result: Sfp PPTase inh, PLK1 PBD inh)
CCOC(=O)COc1ccc(/C=C/[N+](=O)[O-])c(OCC(=O)OCC)c1	12-LOX inh inconclusive, VDR inhibitor 13µM, PLK1 PBD inh inconclusive | VDR confirm 6.7 | VDR FP inconclusive | VDR bla inconclusive | VDR viability 13µM
CC(=O)c1ccc(NC(=O)c2cccc(S(=O)(=O)N3CCN(C)CC3)c2)cc1	none
CCn1c2ccccc2c2nc3cc(S(=O)(=O)N4CCOCC4)ccc3nc21	VDR inhibitor 28µM, Sfp PPTase inh 6.3µM, PLK1 PBD inh 0.67µM (no result: 12-LOX inh) | VDR confirm 6 | VDR FP inconclusive | VDR bla inactive | VDR viability inconclusive
COC(=O)[C@]1(Sc2ccc(C)cc2)CC(=O)N[C@@H]1c1ccco1	12-LOX inh inconclusive (no result: VDR inhibitor, Sfp PPTase inh)
CCc1nnc(NS(=O)(=O)c2ccc(NC(=O)c3cccc(OC)c3)cc2)s1	none
